# According to PubChem BioAssay AID504652 (National Center for Advancing Translational Sciences (NCATS), 2011):
# In all, about 360,000 compounds went through this assay and about 11,000 (3.1%) were called active. This is one part of a sample in which actives are shown more often than they occur. A number with no mark means an inactive call. Cut-off read from the data, not from the text of the source: active = activity change below about -30%; inactive = the rest.
# Target: D(1A) dopamine receptor (Homo sapiens) (UniProt P21728)
# Test: Antagonist of Human D 1 Dopamine Receptor: qHTS
# Conditions: HEK293 TREx D1 cells, calcium flux, dopamine EC80; at 10 µM; hits give low values
# Method in brief: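 After overnight tetracycline induction at 30 C, force-coupled D1 HEK293 cells took up a no-wash calcium dye at room temperature. Compounds were added and monitored 180 s, and the response to EC80 dopamine was then recorded.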
# % is set by controls: 0 for no effect and ±100 for the full control effect.
# Chain of D(1A) dopamine receptor (Homo sapiens) (P21728 whole entry, looked up): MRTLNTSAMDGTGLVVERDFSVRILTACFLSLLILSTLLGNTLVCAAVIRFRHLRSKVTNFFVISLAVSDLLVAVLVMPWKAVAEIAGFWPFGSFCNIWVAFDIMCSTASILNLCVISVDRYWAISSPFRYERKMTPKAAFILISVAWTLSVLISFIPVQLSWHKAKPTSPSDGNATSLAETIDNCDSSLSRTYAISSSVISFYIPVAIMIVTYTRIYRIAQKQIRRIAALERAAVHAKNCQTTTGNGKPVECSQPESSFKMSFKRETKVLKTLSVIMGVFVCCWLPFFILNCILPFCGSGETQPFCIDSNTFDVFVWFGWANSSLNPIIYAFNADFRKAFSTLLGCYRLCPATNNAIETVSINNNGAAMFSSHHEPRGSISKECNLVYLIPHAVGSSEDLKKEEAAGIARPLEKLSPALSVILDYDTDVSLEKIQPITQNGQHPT
row,SMILES,"activity change, negative = inhibition"
1,Cn1cc(S(=O)(=O)Nc2ccc(Cl)cc2Cl)c(=O)n(C)c1=O,1.88%
2,Cc1cc(Cl)ccc1NC(=O)Cc1ccc(NC(=O)N2CCCCc3ccccc32)cc1,-3.59%
3,C[C@@H](NC(=O)OC(C)(C)C)c1nnc(S(=O)(=O)Cc2ccccc2)o1,-33% (active)
4,O=C(Nc1cccc(Cl)c1)Nc1ccccc1NS(=O)(=O)c1cccs1,-42.1% (active)
5,O=C(CCSCc1cccc(F)c1)NCc1ccccc1,-0.666%
6,Cc1ccc(C(=O)Nc2ccc(OCc3cc(=O)n4c5c(sc4n3)CCCC5)cc2)cc1,-13.4%
7,CCOC(=O)c1ccc(NC(=O)CSc2nc3c([nH]c4ccccc43)c(=O)n2C)cc1,-5.11%
8,CCOC(=O)c1ccc2c(c1)N(Cc1cccc(OC)c1)C(=O)c1ccccc1S2(=O)=O,4.54%
9,COc1ccc(S(=O)(=O)NCCSc2nnnn2-c2ccccc2)cc1,-6.65%
10,Cc1ccc(C2CCN(C(=O)c3cnn(-c4ccccc4Cl)c3C3CCN(C(=O)OC(C)(C)C)CC3)C2)cc1 (centres undefined),6.31%
11,O=C(O)c1cccnc1Sc1ncnc2sc3c(c12)CCC3,11.4%
12,COc1ccc(NC(=O)c2cc3cc(C)ccc3n2C)cc1,7.2%
13,Cc1ccc(S(=O)(=O)n2nc(C)c(S(=O)(=O)N3CCCCCC3)c2C)cc1,17.9%
14,COc1ccc(/C(N)=N/OC(=O)Cc2ccccc2)cc1,3.45%
15,O=C(O)c1cc(S(=O)(=O)N(Cc2ccccc2)c2ccccc2)ccc1Cl,11.6%
16,CCC(=O)c1ccc(OCC(=O)Nc2ccc(N3CCCCC3)cc2)cc1,16.6%
17,CCc1ccc(C2CC(=O)c3c([nH]c(C(=O)OCc4ccc(C)cc4)c3C)C2)cc1 (centres undefined),-10.1%
18,CCC(=O)N(Cc1ccccc1)c1ccccn1,-9.42%
19,Cc1ccc(N(C)C(=O)C2CCN(S(=O)(=O)c3ccc4c(c3)CCCN4C(=O)C3CCC3)CC2)cc1,10.1%
20,COc1ccc(C2(Nc3cccc(F)c3)C(=O)c3ccccc3C2=O)cc1,-16%
21,CCN(CC)S(=O)(=O)c1ccc2c(c1)N(CC(=O)NCC(C)c1ccccc1)C(=O)CO2 (centres undefined),6.95%
22,COc1ccc(-c2cc(-c3ccc(F)cc3)nc3c2COc2ccccc2-3)cc1,10.1%
23,COc1cccc(CNC(=O)c2ccc3c(c2)N(Cc2ccc(C(F)(F)F)cc2)C(=O)c2ccccc2S3)c1OC,-2.43%

row,SMILES,"activity change, negative = inhibition"
1,CC(=O)c1ccc(NC(=O)C2CC(=O)Nc3nc4ccccc4n32)cc1 (centres undefined),-16%
2,COc1ccccc1CNC(=O)C1CCN(c2nc3ccccc3o2)CC1,15.4%
3,CCc1ccccc1NC(=O)N1CCC2(CC1)Oc1ccccc1C(=O)N2Cc1ccccc1F,-12.2%
4,O=C(CCC1CCCC1)N=C1SC2CS(=O)(=O)CC2N1Cc1ccccc1 (centres undefined),-43% (active)
5,Cc1ccc(Cn2c(=O)n(CCCC(=O)NCc3ccccc3Cl)c(=O)c3ccccc32)cc1,5.86%
6,CC(=O)c1ccc(NC(c2ccc(F)cc2)c2nnc(-c3ccccc3)o2)cc1 (centres undefined),-24.1%
7,CCOc1cc(C2C(C(=O)OC)=C(C)NC3=C2C(=O)c2ccccc23)ccc1O (centres undefined),-1.02%
8,CCOC(=O)N1CCN(CC(=O)n2c(C)c(C)c3ccccc32)CC1,6.89%
9,COc1ccc(N=C2SC(C(=O)Nc3ccc(F)cc3)CC(=O)N2C)cc1 (centres undefined),5.67%
10,O=C(O)/C=C/C(=O)NNc1ccc([N+](=O)[O-])cc1,4.19%
11,Cc1ccccc1CS(=O)(=O)CC1Nc2ccc(C(=O)NCc3ccc(Cl)cc3)cc2NC1=O (centres undefined),-8.08%
12,Cc1ccc(NS(=O)(=O)c2cn(C)c(=O)n(C)c2=O)c(C)c1,-34.8% (active)
13,O=C(COC(=O)C1CCCCC1)Nc1ccc([N+](=O)[O-])cc1,-34.5% (active)
14,O=C(NCC(c1ccco1)S(=O)(=O)c1cccs1)c1ccc(F)cc1 (centres undefined),-7.39%
15,O=C(NCCc1c[nH]c2ccc(Cl)cc12)c1ccc([N+](=O)[O-])cc1,-40.2% (active)
16,CCC(CC)c1nn2cc(-c3ccccc3)nc2s1,14.7%
17,N#Cc1ccc(OCCN2C(=O)NC3(CCSC3)C2=O)cc1 (centres undefined),-30.6% (active)
18,CN1CCN(C(=O)C2C3C=CC(C3)C2C(=O)O)CC1 (centres undefined),-15.3%
19,N#Cc1cccc(Nc2c3c(nc4ccccc24)CCCC3)c1,-36.2% (active)
20,Oc1ccccc1-c1nc(/C=C/c2ccc(F)cc2)no1,3.54%
21,O=C(CC1NCCNC1=O)Nc1ccc(Oc2ccccc2)cc1 (centres undefined),1.7%
22,CN(C(=O)CSc1nc2ccc(NC(=O)COc3ccccc3)cc2s1)c1ccccc1,-11.3%
23,CC(=O)Nc1cccc(NC(=O)CSc2cn(CC(=O)N3CCCC3)c3ccccc23)c1,12.2%

row,SMILES,"activity change, negative = inhibition"
1,O=C(NCCCN1CCN(c2ccc(F)cc2)CC1)Nc1ccc([N+](=O)[O-])cc1,-54.6% (active)
2,CCOc1ccc(C2C(C(=O)Nc3ccc(Cl)cc3)=C(C)Nc3nc(C(F)(F)F)nn32)cc1 (centres undefined),10.7%
3,O=C(CCn1c(=O)[nH]c2ccccc2c1=O)NCCCN1CCN(c2cccc(Cl)c2)CC1,-49% (active)
4,CCc1nc2ccc(C(=O)N3CCN(c4cc(Cl)ccc4C)CC3)cc2nc1CC,4.25%
5,c1ccc(-c2cc3c(NCC4COc5ccccc5O4)ncnc3s2)cc1 (centres undefined),-18.9%
6,CC1=NN(C(=O)CCCc2ccccc2)C(O)(C(F)(F)F)C1 (centres undefined),-32.5% (active)
7,CCOCCCNC(=O)c1c(NC(=O)c2nc(SC)ncc2Cl)sc2c1CCCC2,-26.2%
8,CN(C)S(=O)(=O)N1CCC(Oc2cccc(C(=O)NCCCC3CCCC3)c2)CC1,-36.8% (active)
9,CCOc1ccccc1NC(=O)CN1CCN(S(=O)(=O)c2ccc(Br)cc2)CC1,6.89%
10,CCc1nnc(SCc2nc(-c3cccc(C)c3)oc2C)c2cc3sc(C)cc3n12,8.82%
11,Fc1ccc(-c2nn(-c3ccccc3Cl)c3c2cnc2ccccc23)cc1,15%
12,CN1c2ccc(Cl)cc2-c2nc(SCC(=O)Nc3cc(F)ccc3F)ncc2S1(=O)=O,24.7%
13,Cc1ccc(-c2nc(Cn3c(=O)cc(-c4ccccc4)c4c(C)nn(C)c43)c(C)o2)cc1,12%
14,O=c1cc(Cn2nnc(-c3ccc(Cl)cc3)n2)nc2sccn12,-32.8% (active)
15,COc1ccccc1NC(=O)C1=C(C)Nc2nc(SCC(=O)c3ccc(C)cc3)nn2C1c1ccccc1C (centres undefined),4.06%
16,C=Cc1ccc(Cn2c(C(=O)OC)cc3sc(C)cc32)cc1,21.5%
17,Cc1cc(/C=C2\SC(=Nc3ccc(N4CCOCC4)cc3)N(C)C2=O)c(C)n1-c1cccnc1,-38% (active)
18,N#C/C(=C\c1ccccc1F)c1nc2ccccc2c(=O)[nH]1,-3.28%
19,Cn1cccc1C(=O)NNC(=O)COc1ccc(Br)cc1,16.4%
20,COc1ccccc1CNC(=O)COC(=O)c1sc(C)nc1C,-37.9% (active)
21,NS(=O)(=O)c1ccc(NC(=O)COc2ccc(S(=O)(=O)NC3CCCCC3)cc2)cc1,9.54%
22,CC1CCN(S(=O)(=O)c2ccc3ncn(CC(=O)N(C)C4CCCCC4)c(=O)c3c2)CC1,-7.06%
23,Cc1ccc(OCCSc2nc(-c3cccs3)nc3cc(=O)[nH]n23)cc1Cl,-20.2%

row,SMILES,"activity change, negative = inhibition"
1,COc1ccc(CCN2C(=O)N(c3cccc(OC)c3)C(=O)C2CC(=O)Nc2ccccc2)cc1 (centres undefined),-1.1%
2,O=S(=O)(c1ccc(Cl)cc1)c1nnn2c1nc(NC1CCCC1)c1sccc12,-19.7%
3,CCNC(=S)N(CCc1c(C)[nH]c2ccc(C)cc12)Cc1ccco1,-10.7%
4,CCOc1ccc(CN2CCN(Cc3c[nH]c4ccccc34)CC2)cc1,4.58%
5,Cc1ccc(C(=O)Nc2cc3c(cc2N2CCCC2)n(C)c(=O)c(=O)n3C)cc1,16%
6,Cc1ccc([C@@H]2CC=C(C(=O)O)[C@H](c3cccc(Cl)c3)N2S(=O)(=O)c2ccc(C)cc2)cc1,-12.2%
7,CCOc1cc2[nH]c(=O)n(Cc3ccc(C(=O)NCCN(CC)CC)cc3)c(=O)c2cc1OCC,5.18%
8,CCCSc1nc2[nH]ncc2c(=O)[nH]1,-32.5% (active)
9,O=C(COc1ccc(Cl)cc1)N(Cc1ccco1)Cc1ccco1,-16.4%
10,CCOC(=O)N1CCN(c2c(NCCN3CCN(c4ccccc4F)CC3)c(=O)c2=O)CC1,-21.9%
11,COc1ccccc1C(=O)Nc1ccnn1C1CCN(Cc2cnn(C)c2)CC1,1.08%
12,Oc1cc2c(cc1O)CN(C(=S)NCCc1ccc(Cl)cc1)CCC2,-90.5% (active)
13,CCCCc1ccc(S(N)(=O)=O)cc1,-32.1% (active)
14,COC(=O)c1ccc(/C=N/OCC(=O)Nc2cc(F)ccc2F)cc1,-33% (active)
15,CC(C)(COC(=O)Nc1ccccc1)COC(=O)Nc1ccccc1,-3.78%
16,CCOC(=O)c1c(C)c(C(=O)NCCc2ccc(S(N)(=O)=O)cc2)c(C)n1CC,-3.79%
17,COc1ccc(-n2c(=O)c3c(c4cc(OC)ccc4n3C)n(Cc3cccc(C)c3)c2=O)cc1,4.47%
18,COc1ccc(NC(=O)CSc2nccn2Cc2ccc3c(c2)OCO3)cc1,6.87%
19,O=C(CSc1nccn1Cc1ccc(F)cc1)NCc1ccccc1,9.06%
20,CCc1ccccc1NC(=O)CSc1nnc(-c2ccncc2)o1,7.4%
